Screening data (PubChem)
Compounds with a hit are over-represented: about 8.8% of the library has one in this group of screens.
ALDH1A1 inh = qHTS Assay for Inhibitors of Aldehyde Dehydrogenase 1 (ALDH1A1). Potency, µM (titrated, usually from 75.3 µM), usual class: inhibitors. actives 7.3% (n = 220,000). Aldehyde dehydrogenase 1A1 (Homo sapiens), P00352. Purified ALDH1A1, NADH fluorescence, propionaldehyde substrate. AID 1030, 2008; active = well fitted inhibition curve with a large enough effect, not every such curve was filed as active; inconclusive = small, poorly fitted or top-dose-only effect, or another doubt; inactive = no such curve, though single readings can be large or run the other way
Target sequence (P00352 whole entry, looked up): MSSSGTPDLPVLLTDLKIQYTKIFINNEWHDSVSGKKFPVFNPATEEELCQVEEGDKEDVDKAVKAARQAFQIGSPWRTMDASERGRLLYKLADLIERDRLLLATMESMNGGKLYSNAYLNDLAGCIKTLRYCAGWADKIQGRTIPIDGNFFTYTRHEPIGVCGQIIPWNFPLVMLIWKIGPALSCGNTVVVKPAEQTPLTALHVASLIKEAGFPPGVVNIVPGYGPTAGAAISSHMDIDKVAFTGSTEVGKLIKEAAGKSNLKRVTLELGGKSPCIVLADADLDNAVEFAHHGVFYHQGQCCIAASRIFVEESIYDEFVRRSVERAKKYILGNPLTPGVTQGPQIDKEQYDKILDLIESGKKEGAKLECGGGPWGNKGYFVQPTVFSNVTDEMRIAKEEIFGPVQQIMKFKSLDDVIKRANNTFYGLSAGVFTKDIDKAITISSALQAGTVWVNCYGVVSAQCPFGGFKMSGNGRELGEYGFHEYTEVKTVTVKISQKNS
HPGD block = qHTS Assay for Inhibitors of HPGD (15-Hydroxyprostaglandin Dehydrogenase). AID 894, 2007. Potency, µM, usual class: inhibitors. actives 4.3% (n = 150,000). purified HPGD, NADH fluorescence kinetic, PGE2 substrate; active = well fitted inhibition curve with a large enough effect, not every such curve was filed as active; inconclusive = small, poorly fitted or top-dose-only effect, or another doubt; inactive = no such curve, though single readings can be large or run the other way
Target sequence (P15428 whole entry, looked up): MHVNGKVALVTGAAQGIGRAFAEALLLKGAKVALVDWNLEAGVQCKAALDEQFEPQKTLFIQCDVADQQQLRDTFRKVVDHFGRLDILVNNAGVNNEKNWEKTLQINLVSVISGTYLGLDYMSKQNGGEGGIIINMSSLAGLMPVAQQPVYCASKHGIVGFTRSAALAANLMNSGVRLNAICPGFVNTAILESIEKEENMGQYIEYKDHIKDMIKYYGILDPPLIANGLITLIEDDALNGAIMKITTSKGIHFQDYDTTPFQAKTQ
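20 nM HPGD preincubated 15 min at room temperature with compound in 50 mM Tris-HCl pH 8, 0.01% Tween 20. Started with 1 mM NAD+ and 30 uM prostaglandin E2; NADH fluorescence (360/450 nm) read 5 times over 30-s intervals, last minus first.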
HttQ103 aggreg = qHTS Multiplex Assay to Identify Dual Action Probes in a Cell Model of Huntington: Aggregate Formation (GFP); PC12 HttQ103-GFP aggregates, Acumen cytometry, 40 h; Potency, µM (titrated, usually from 46.1 µM), actives largely listed as inhibitors; actives 1.1% (n = 220,000); AID 1688, 2009; also: nearly all actives have a fitted effect of over 60% in size
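Compounds (qHTS titration) were added to PC12 cells expressing an ecdysone-driven HTT exon 1 Q103–GFP fusion after induction with 100 nM tebufenozide. Aggregate formation was measured as GFP objects in cell lysates.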
Lamin A splicing = qHTS Assay for Modulators of Lamin A Splicing | HeLa LMNA splicing GFP/RFP minigene ratio, 48 h | Potency, µM (titrated, usually from 46.1 µM), actives largely listed as inhibitors | actives 0.01% (n = 200,000); active = well fitted inhibition curve with a large enough effect in the signal ratio, with a control signal flat, not every such curve was filed as active; inconclusive = small, poorly fitted or top-dose-only effect, or effect the other way, or a change in a side signal; the % refers to the signal ratio
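S3 HeLa cells stably expressing lamin A-EGFP splicing minigene plus DsRed2, 600 cells/well, 48 h compound exposure at 37C. Laser-scanning cytometry; analysed as GFP (500-530 nm)/RFP (575-640 nm) total intensity ratio; 0.5% DMSO vehicle.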
HTT ATP protect = qHTS Multiplex Assay to Identify Dual Action Probes in a Cell Model of Huntington: Cytoprotection (ATP); PC12 HTT-Q103 induced, cytoprotection, ATP luminescence, 40 h; Potency, µM (doses to about 56.4 µM), most hits filed as activators; actives 0.14% (n = 230,000); AID 1471, 2008; also: nearly all actives have a fitted effect of over 45% in size
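Compounds added alongside 100 nM tebufenozide, which induces toxic Q103 huntingtin exon 1-GFP in stable PC12 cells; surviving cells quantified by luminescent ATP measurement. Medium: phenol red-free DMEM, 5% equine and 5% calf serum.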
A number is an active result; n = inactive; u = inconclusive; x = no result given; [ ] = remark or other dose. Unless noted, calls follow the shape of the dose curve; as a rule, active = well fitted curve in the direction sought with a large enough effect; inconclusive = small, poorly fitted or top-dose-only effect, or another doubt; inactive = no such curve, though single readings can be large; an effect the other way counts as inactive or inconclusive.

SMILES	ALDH1A1 inh	HPGD block	HttQ103 aggreg	Lamin A splicing	HTT ATP protect
CCOc1ccc(NC(=O)CSC(N)=O)cc1	2µM	n	n	n	n
COc1ccccc1C(=O)C1CCCN(C(=O)CCc2ccccn2)C1 (configuration not stated)	17.8µM	x	n	x	n
CCOc1ccc(/C=C/C(=O)NCCc2ccc(OC)c(OC)c2)cc1	n	n	n	u	n[0.074 µM]
CC(=O)C1(C)CC2(CC(C)(C)OC2=O)C(=O)O1 (configuration not stated)	n	n	x	x	n
COc1ccc(N=C2O/C(=C/c3sc(=S)n(CC4CCCO4)c3O)N=C2C#N)cc1 (configuration not stated)	1.1µM	x	n[9.22 µM]	x	n[10 µM]
COc1ccc(-n2c(Cc3cccn3C)nnc2SCC(=O)Nc2cccc(OC)c2)cc1	u	n	n	n	n[10 µM]
CC(=O)N1CCCc2cc(S(=O)(=O)CCC(=O)N3CCN(c4cccc(C)c4)C(C)C3)ccc21 (configuration not stated)	17.8µM	n	n	n	n
CNC(=S)N/N=C(\C)c1ccc2c(c1)OCO2	u	x	n	u	n
COc1ccc([C@@H]2[C@H]3C(=O)N(c4cccc(C(F)(F)F)c4)C(=O)[C@H]3ON2C)cc1	14µM	n	n	n	n[10 µM]
Cc1cc2c(cc1NS(=O)(=O)c1ccc(NC(=O)CC(C)C)cc1)n(C)c(=O)c(=O)n2C	x	x	x	n	x
CCOC(=O)/C(C#N)=C/c1cc(C)n(-c2ccc(Br)cc2)c1C	n	n	n	n	n[10 µM]
Cc1ccc(CN2CCN(Cc3cc(=O)c4ccccc4[nH]3)CC2CCO)o1 (configuration not stated)	17.8µM	x	n[9.22 µM]	x	n[10 µM]
COc1cccc(C(=O)Nc2cccc(C(=O)OCc3cc(=O)n4c5c(sc4n3)CCCC5)c2)c1	x	x	x	n	x
O=S(=O)(Nc1nccs1)c1ccc(NS(=O)(=O)c2cccs2)cc1	17.8µM	n	n	n	n
O=C(O)[C@H](CC(=O)N1C[C@H]2CCCC[C@H]2C1)Cc1ccccc1	x	x	n	x	n
Cn1c(N2CCOCC2)nc2c1c(=O)n(Cc1ccc(Cl)c(Cl)c1)c(=O)n2C	n	n	n	u	n
CC(C)c1ccc(CNc2c([N+](=O)[O-])c(=O)oc3ccccc23)cc1	n	x	n	x	n[10 µM]
COC(=O)C1=C2SC(C)C(=O)N2C(N)=C(C#N)C1c1cc(OC)c(OC)c(OC)c1 (configuration not stated)	n	n	n	n	n
CC1=C/C(=C/N(C)c2ccccc2)C(=O)S1	20µM	32µM	n	n	n
O=C(CCC(=O)N1CCN(c2ccc(O)cc2)CC1)c1cccs1	x	x	n[9.22 µM]	x	n[10 µM]
COc1ccc(C(C)=O)cc1COC(=O)CNC(=O)c1cc(C)cc(C)c1	7.94µM	n	n	n	n[1.9 µM]
COc1ccc(NC(=S)N/N=C/c2cccn2Cc2ccc(F)cc2)cc1	40µM	x	n	n	n
O=C(N/N=C\c1ccccn1)C1COc2cc3ccccc3cc2O1 (configuration not stated)	u	14µM	n	n[0.0737 µM]	n
O=C(CN1CCCCC1)Nc1ccccc1-c1ccccc1	19µM	n	n	n	n
CC(C)(C)OC(=O)N[C@@H](Cc1ccccc1)c1nnc(S(=O)(=O)Cc2ccccc2)o1	u	3.55µM	u	u	n
SMILES	ALDH1A1 inh	HPGD block	HttQ103 aggreg	Lamin A splicing	HTT ATP protect
CCC(CC)NC(=O)COC(=O)c1cc(Br)ccc1Cl	n	32µM	n	n	n[10 µM]
O=C(NC1CC2CCC1C2)C1COc2ccccc2O1 (configuration not stated)	n	14µM	n	n	n[1.9 µM]
COCCOC(=O)C1=C(C)NC(=O)NC1c1ccc(-c2ccc(F)cc2)o1 (configuration not stated)	u	x	n	u	n
Cc1ccc(S(=O)(=O)Nc2ccc(NC(=O)c3cccnc3)cc2)cc1	14.1µM	x	n[9.22 µM]	x	n[10 µM]
S=C(NCC1CCCO1)Nc1ccccc1Cl (configuration not stated)	n	12.6µM	n	n	x
COc1ccc2c(c1)-c1c(sn(-c3ccccc3)c1=S)C(C)(C)N2	n	n	n	u	n[10 µM]
O=C(c1ccc(Cl)nc1)c1cccs1	x	x	n[9.22 µM]	x	n[10 µM]
O=C(CSc1ncn[nH]1)N1CCOCC1	n	x	n[9.22 µM]	u	n[10 µM]
CC(C)OC(=O)CC(=O)CSc1nc2c(c(-c3cccs3)c1C#N)CCC2	u	n	11.2µM	n	n[1.9 µM]
COc1ccc(NC(=O)CSc2nc3c(c(-c4cccs4)c2C#N)CN(C)CC3)cc1OC	14.1µM	n	n	n	n
NCC[C@H](O)C(=O)N[C@H]1C[C@@H](N)[C@@H](O[C@H]2O[C@@H](CN)[C@@H](O)[C@@H](O)[C@@H]2O)[C@@H](O)[C@@H]1O[C@H]1O[C@@H](CO)[C@@H](O)[C@@H](N)[C@@H]1O	n	n	x	u	n
Clc1cccc(-c2nnc3sc(-c4ccc5c(c4)OCO5)nn23)c1	20µM	x	n	n	n[0.074 µM]
CCCCCc1nc2sc3c(c2c(=O)n1NC(=O)c1ccc([N+](=O)[O-])cc1)CC(C)(C)OC3	8.9µM	n	u	u	n[10 µM]
Cc1ccc(NC(=O)c2ccc(NCCCN3CCOCC3)c([N+](=O)[O-])c2)cc1Cl	u	n	25µM	u	n[10 µM]
O=C(CN1CCN(C(=O)c2ccco2)CC1)Nc1cc(Cl)ccc1Cl	n	n	n	n	n
CS(=O)(=O)Cc1cc(Sc2ccccc2)nc(-c2ccncc2)n1	11.2µM	x	n	n[9.22 µM]	n
CCCN1CN(Cc2ccccc2)CC2=C1CC(C)(C)CC2=O	7.94µM	n	n	n	n
O=C(OCC(=O)N1c2ccccc2Sc2ccccc21)C1CC(=O)N(Cc2ccco2)C1 (configuration not stated)	35.5µM	n	n	n	n[10 µM]
CC(=O)c1ccc(N2C(=O)N(Cc3cc(C)ccc3C)c3ccccc3S2(=O)=O)cc1	x	x	x	n	x
COc1ccc(/C=C/C(=O)N2CCCc3ccccc32)cc1	u	11.2µM	n	u	n[10 µM]
Cc1ccc(-n2c(SCC(=O)Nc3ccc4c(c3)OCCO4)nc3c([nH]c4ccccc43)c2=O)cc1	x	x	x	n	x
Cc1ccc(CN(Cc2ccco2)C(=S)NCC(=O)NC2CC2)cc1	u	x	n	x	n
COc1ccc(OC)c(/C=C/C(=O)N2CCCc3ccccc32)c1	u	x	n	x	n
CCCCn1nnnc1SCC(=O)c1ccccc1F	n	x	n[9.22 µM]	x	n[10 µM]
N#CC(c1ccc(O)cc1)N1CCOCC1 (configuration not stated)	7.94µM	n	n	n	n[1.9 µM]
SMILES	ALDH1A1 inh	HPGD block	HttQ103 aggreg	Lamin A splicing	HTT ATP protect
Cc1ccc2c(=O)c(C(=O)c3ccc(F)cc3)cn(CC(=O)Nc3ccc4c(c3)OCCO4)c2n1	x	x	x	n	x
Cc1noc(/C=C/c2ccccc2F)c1S(=O)(=O)N1CCC(C(=O)NCC(C)c2ccccc2)CC1 (configuration not stated)	x	x	x	n	x
N#Cc1cccc(-c2nc(NCc3cccnc3)c3ccccc3n2)c1	u	x	x	n	n
COc1ccc(C(=O)N(c2ccc(OC)cc2)S(=O)(=O)c2cccs2)cc1	5.01µM	n	n	n	n[10 µM]
COc1ccc(C2C=C(C34CC5CC(CC(C5)C3)C4)NC(=S)N2)cc1 (configuration not stated)	4µM	n	n	u	u
C1CCC(NC(=NC2C3CC4CC(C3)CC2C4)N2CCOCC2)CC1 (configuration not stated)	n	x	x	x	n
COCC(=O)Nc1cc(Cl)ccc1C	u	x	n	u	n
CC(=O)c1sc(NC(=O)c2ccco2)nc1-c1ccccc1	n	11.2µM	n	n	n
CC[N+]1=C(C)C(C)(C)c2cc(C)ccc21	n	x	2.5µM	u	n
